{"source": "PubChem BioAssay (NCI)", "note": "Compounds without any hit were thinned out: in the full panel of roughly 83,000, 20% have a hit.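 For each line, cells grew in 96-well plates with the test compound present at a single concentration for 48 hours.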 Calls of active or inactive are those of the source. The calls were made as follows: active = growth percent below 10; inactive = the rest.", "data": [{"test_system": "HL-60(TB) leukemia", "test": "NCI-60 one-dose screen, 48 h (100 = growth as untreated, 0 = no growth, -100 = all killed)", "conditions": "10 µM unless noted", "values": [{"smiles": "CN(CCSSCCN1CCOCC1)C(=O)Oc1cc2c(c3ccccc13)[C@H](CCl)CN2C(=O)c1cc2cc(OCCCN3CCC3)ccc2[nH]1", "growth": "-45.8% (active)"}, {"smiles": "CN(C)CCOc1ccc(C(=O)C2[C@H](c3ccc(Cl)cc3)[C@@H](c3ccccc3)NC23C(=O)Nc2ccc(Br)cc23)cc1", "note": "(stereo not given in full)", "growth": "-60.6% (active)"}, {"smiles": "CC(=O)Nc1ccc(-c2nc3cc(-c4ccc(O)cc4)ccc3n2C)cc1", "growth": "26% (inactive)"}, {"smiles": "CC1CN(c2oc(-c3ccc([N+](=O)[O-])cc3)nc2C#N)CC(C)O1", "note": "(stereo not given)", "growth": "95% (inactive)"}, {"smiles": "CN(C)c1ccnc(CNCCSC2(c3ccccc3)c3ccccc3C=Cc3ccccc32)c1", "growth": "-42.8% (active)"}, {"smiles": "Cc1ccccc1NC(=O)c1cccc(NC(=O)CCl)c1", "growth": "19% (inactive)"}, {"smiles": "CN1CCCN(Cc2ccc(C(=O)Nc3cccc(Nc4ccc5c(O)cccc5n4)c3)cc2C(F)(F)F)CC1", "growth": "-7.86% (active)"}, {"smiles": "Brc1ccc(/C=N/Nc2ncnc3sc4c(c23)CCN(Cc2ccccc2)C4)cc1", "growth": "19.9% (inactive)"}, {"smiles": "COc1nc(N)ncc1-c1ccc2ncnc(N3CCc4cc(F)c(Cl)cc43)c2c1", "growth": "47% (inactive)"}, {"smiles": "CCCCCCCCc1ccc(C(=O)Nc2cccc(P(=O)(O)O)c2)cc1", "growth": "101% (inactive)"}, {"smiles": "COc1ccc(OC)c(/C=N/NC(=O)c2ccc3nc(-c4ccc(Cl)cc4)[nH]c3c2)c1", "growth": "87.1% (inactive)"}, {"smiles": "CC(=O)Nc1ccc(-c2cn(-c3cccc(C(=O)Nc4ccc(Cl)c(C(F)(F)F)c4)c3)nn2)cn1", "growth": "35% (inactive)"}, {"smiles": "C=CC(=O)N1CCN(c2ccc3nc4c(nc3c2C(F)(F)F)C(=O)c2ncccc2C4=O)CC1", "growth": "-24.7% (active)"}, {"smiles": "CCOc1ccc(Nc2nc3ccccc3nc2Nc2ccc(OCC)cc2)cc1", "growth": "31.4% (inactive)"}, {"smiles": "CN(C)c1ccc(/C=C/c2n(Cc3ccc4ccccc4c3)c3ccccc3[n+]2Cc2ccc3ccccc3c2)cc1", "growth": "-47.1% (active)"}, {"smiles": "COC[C@@H](CC(C)C)N=C1NC(=O)/C(=C/c2ccc3ncoc3c2)N1", "growth": "1.03% (active)"}, {"smiles": "O=C(CNc1nc(-c2ccccc2)cs1)Nc1cccc([N+](=O)[O-])c1", "growth": "-8.94% (active)"}, {"smiles": "NS(=O)(=O)c1ccc(N=Nc2c(O)n(CC(=O)Nc3ccccc3Br)c3ccccc23)cc1", "growth": "76.6% (inactive)"}, {"smiles": "CC1=C(C)C(=O)C(N2CCSCC2)=CC1=O", "growth": "89.3% (inactive)"}, {"smiles": "O=C(CSc1nnc(-c2ccc(-c3nc4ccccc4[nH]3)cc2)o1)Nc1ccc(Cl)cc1", "growth": "37.6% (inactive)"}, {"smiles": "O=C1CCCc2cc(OCC(=O)N3CCCCC3)ccc2N1", "growth": "91.9% (inactive)"}, {"smiles": "COc1cc(C2CC(c3ccc(Oc4ccc(Cl)cc4)cc3)=NN2c2nc(-c3ccc(Cl)cc3)c(C#N)c(N3CCOCC3)n2)cc(OC)c1OC", "note": "(stereo not given)", "growth": "102% (inactive)"}, {"smiles": "OCCNc1oc(-c2ccccc2)nc1[P+](c1ccccc1)(c1ccccc1)c1ccccc1", "growth": "-29.6% (active)"}, {"smiles": "COc1cc2c(c(OC)c1OC)C(=O)CC(c1cccc(NC(=O)c3cccc(N)c3)c1)O2", "note": "(stereo not given)", "growth": "86.4% (inactive)"}, {"smiles": "N#Cc1cnn(C(=O)c2ccccc2Br)c1NC(=O)c1ccc(Br)cc1Cl", "growth": "107% (inactive)"}, {"smiles": "S=C(Nc1ccccc1)Nc1ccc(OCc2nc3ccc(Cl)cc3[nH]2)cc1", "growth": "85.2% (inactive)"}, {"smiles": "N#Cc1ccc(-c2nn(-c3ccc(C(=O)O)cc3)cc2CNc2ccc(Oc3ccccc3)cc2)cc1", "growth": "34.4% (inactive)"}, {"smiles": "Oc1ccc(Cl)c(Nc2ncnc3c2cnn3CC(Cl)c2ccc(Br)cc2)c1", "note": "(stereo not given)", "growth": "80.5% (inactive)"}, {"smiles": "Clc1cccc(N/N=C/c2c[nH]c3ccc(Br)cc23)n1", "growth": "5.14% (active)"}, {"smiles": "COC1=C[C@]23CCC(=O)N2CCc2cc4c(cc2[C@@H]3[C@@H]1OC(=O)CCCC(C)C)OCO4", "growth": "7.81% (active)"}, {"smiles": "C=C1CCC2C3(C)COC(c4ccc(F)cc4)OC3CCC2(C)C1C/C=C1/C(=O)OCC1O", "note": "(stereo not given)", "growth": "0.0909% (active)"}, {"smiles": "CS(=O)(=O)Nc1cc(-c2ccc3ncnc(Nc4ccc(OCc5cccnc5)c(Cl)c4)c3c2)cnc1Cl", "growth": "-59.5% (active)"}, {"smiles": "N#Cc1ccc(NC(=O)CSc2ccc(-c3ccc(Br)cc3)nn2)cc1", "growth": "82.9% (inactive)"}, {"smiles": "COc1ccc2c(c1)N=C(C(=O)O)/C2=C/c1sc(Nc2ccc(O)cc2)nc1O", "growth": "85.8% (inactive)"}, {"smiles": "N#Cc1c(NC(=O)N2CCOCC2)n(-c2ccc(OC(F)(F)F)cc2)c2cc(F)ccc12", "growth": "91.2% (inactive)"}, {"smiles": "COc1cccc(COc2ccc(/C=C3\\Oc4cc(O)ccc4C3=O)cc2)c1", "growth": "79.5% (inactive)"}, {"smiles": "Cc1ccc(C(=O)Nc2cc(-c3ccccc3)cc(C(F)(F)F)c2)cc1C#Cc1cnc2cccnn12", "growth": "38.1% (inactive)"}, {"smiles": "COc1c(F)ccc(C(=O)Nc2ccc3nc(NC(=O)C4CCCN(S(=O)(=O)c5ccc(Br)s5)C4)sc3c2)c1F", "note": "(stereo not given)", "growth": "80.6% (inactive)"}, {"smiles": "CC(C)(C)C(=O)C1CC(C#N)=C2C=Cc3c(ccc4ccccc34)N21", "note": "(stereo not given)", "growth": "108% (inactive)"}, {"smiles": "CN(C)c1nc(NCCNS(=O)(=O)c2ccc(C3=Nc4c(N)nc(N)nc4NC(c4ccc(Cl)cc4)C3)cc2)nc(Nc2ccc(F)cc2)n1", "note": "(stereo not given)", "growth": "-13.8% (active)"}]}]}
